Source: PubChem BioAssay
Unmarked numbers belong to inactive results.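 Rule for the calls: active = inhibition at or above 50% at 10 µM; inactive = inhibition below 50%.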

Test: inhibitors of Sendai virus-induced IRF3 signaling, primary screen, TLR/RLR signaling modifier project, cell-based, Sendai virus stimulus, luciferase, 10K MLSCN set (AID 602276);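 note: firefly luciferase from ISG56 promoter only with Renilla not read in this screen; 0% = Sendai virus plus DMSO and 100% = medium plus DMSO without virus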
Settings: HEK293 RL24 IRF3 luciferase reporter, at 10 µM, active compounds read high

Q: Which inhibition does the source give for `CCCCOc1ccc(-c2nnn(C(C)(C)C(=O)OC)n2)cc1` here?
A: -33.8%

Q: With `O=c1c2nnn(Cc3ccc(Cl)cc3)c2ncn1Cc1ccc(F)cc1` as the molecule, how does the inhibition read?
A: 13.6%

Q: Which inhibition does the source give for `COc1cc(C2C(C#N)=C(N)OC3=C2C(=O)CC(C)(C)C3)ccc1OC(=O)N1CCOCC1` (stereo unspecified) here?
A: -15.1%

Q: With `CCOC(=O)c1[nH]c(C)c(C(=O)Nc2ccc(C)cc2C)c1C` as the molecule, how does the inhibition read?
A: 1.87%

Q: Which inhibition does the source give for `Cn1cccc1Cc1nnc(SCC(N)=O)n1-c1ccc(F)cc1` here?
A: 10.4%

Q: For `COc1cccc(OCCn2ccnc2)c1`, which inhibition is on record?
A: -8.26%

Q: For `COc1ccc(CCNC(=O)c2cc(C(C)C)on2)cc1OC`, which inhibition is on record?
A: 2.63%

Q: With `CC(CN1CCCCC1)OC(=O)c1ccc2c(c1)OCO2` (stereo unspecified) as the molecule, how does the inhibition read?
A: 6.1%

Q: For `COc1ccc(NC(=O)c2oc3ccc(S(=O)(=O)N4CCC5(CC4)OCCO5)cc3c2C)cc1`, which inhibition is on record?
A: 3.21%

Q: With `CC1CCc2c(sc3c2C2=NS(=O)(=O)CCN2C=N3)C1` (stereo unspecified) as the molecule, how does the inhibition read?
A: 11.9%

Q: Which inhibition does the source give for `COc1ccc(/C=N/n2cnnc2SCc2ccc(OC)cc2)cc1` here?
A: 6.24%

Q: Which inhibition does the source give for `CCn1c(CCNC(=O)c2cccs2)nnc1SCC(=O)c1ccc(OC)cc1` here?
A: -4.44%

Q: Which inhibition does the source give for `Cc1ccc2c(c1)C(N1CCCC1=O)CC(c1ccco1)N2` (stereo unspecified) here?
A: -30.3%

Q: With `Cc1sc2nc(SCC(=O)Nc3c(C)n(C)n(-c4ccccc4)c3=O)n(C)c(=O)c2c1C` as the molecule, how does the inhibition read?
A: 5.86%

Q: Which inhibition does the source give for `COCCN(CCOC)C(=O)c1sc2nc(-c3ccccc3)cn2c1C` here?
A: 9.08%

Q: With `CCc1ccccc1NC(=O)C(CC)Sc1nc2cc3c(cc2c(=O)n1Cc1ccco1)OCO3` (stereo unspecified) as the molecule, how does the inhibition read?
A: 16.3%
